For five compounds, Potency and outcome results are on record in PubChem BioAssay (NCATS).

For assay [1], the system named is Zika virus NS2B-NS3 protease (linked construct). As to the kind of experiment: Primary screen NINDS Rhodamine qHTS for Zika virus inhibitors (AID 1347160). Note: nearly all actives have a fitted effect of over 55% in size. Note: potency is the fitted concentration of half-maximal effect. The method in brief: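 Percent inhibition, normalized to uninhibited and enzyme-free controls, is fitted to a 4-parameter Hill equation. Fluorescence change comes from a 15-min cleavage of 1.5 microM bis-peptide Rhodamine110 substrate by 25 nM linked NS2B-NS3 at room temperature.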
(In general: qHTS replaces the single test concentration by a dilution series.)

Assay [2] is described as follows: HPAF-II Cancer Cell Toxicity qHTS against the NCATS CANVASS Library (AID 1347346). Note: nearly all actives have a fitted effect of over 55% in size. Note: potency is the fitted concentration of half-maximal effect. A digest of the protocol: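 HPAF-II cells at 1000 cells/well were treated with an 11-point concentration series for 72 hours at 37 degrees C. Viability read by CellTiter-Glo luminescence.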
Assay [3] can be described thus: OV-SAHO Cancer Cell Toxicity qHTS against the NCATS CANVASS Library (AID 1347348). Note: nearly all actives have a fitted effect of over 55% in size. Note: potency is the fitted concentration of half-maximal effect. The method in brief: (§1)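 Per well, 1000 cells; exposure 72 h with compound at 11 final concentrations; readout CellTiter-Glo luminescence.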
Assay [4] in a line: U-118MG Cancer Cell Toxicity qHTS against the NCATS CANVASS Library (AID 1347351). Note: potency is the fitted concentration of half-maximal effect. A digest of the protocol: as §1
Assay [5] can be described thus: COV-362 Cancer Cell Toxicity qHTS against the NCATS CANVASS Library (AID 1347352). Note: potency is the fitted concentration of half-maximal effect. A digest of the protocol: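 Cells at 1000/well were given compound 4 h after plating in an 11-point series. Viability was read by CellTiter-Glo luminescence after 72 h at 37 degrees C.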
Assay [6] in a line: HEK293 18hr Apoptosis Induction qHTS against the NCATS CANVASS Library (AID 1347357). The method in brief: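 HEK293 cells (500 per well, DMEM with 10% FBS) were treated with natural products, incubated 18 hours at 37 degrees C, then caspase-3/7 activity was read by Caspase-Glo luminescence after 15 min at room temperature.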
Assay [7] can be described thus: HPAF-II 12hr Apoptosis Induction qHTS against the NCATS CANVASS Library (AID 1347358). A digest of the protocol: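 HPAF-II cells, 500/well in DMEM + 10% FBS, exposed 12 hours at 37 degrees C to compound (11-point). Caspase-Glo 3/7 added for 15 min at room temperature; luminescence reflects caspase-3/7 activity.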
Assay [8] in a line: HEK293 24hr Apoptosis Induction qHTS against the NCATS CANVASS Library (AID 1347359). A digest of the protocol: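 HEK293 cells (500/well, DMEM + 10% FBS) were exposed to compounds in an 11-point series for 24 hours at 37 degrees C, then caspase-3/7 activity was read by Caspase-Glo DEVD luciferase luminescence after 15 min.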
The nature of assay [9]: HPAF-II 18hr Apoptosis Induction qHTS against the NCATS CANVASS Library (AID 1347360). A digest of the protocol:
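HPAF-II cells (500/well, DMEM + 10% FBS) were exposed to compounds for 18 hours at 37 degrees C. Caspase-3/7 activity was then read by Caspase-Glo 3/7 luminescence after 15 min at room temperature.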

A short description of assay [10]: HEK293 12hr Apoptosis Induction qHTS against the NCATS CANVASS Library (AID 1347361). The method in brief:
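Read-out: Caspase-Glo 3/7 luminescence (DEVD substrate), 15 min RT. Preceded by 12 h compound exposure of HEK293, 500 cells/well, 11-pt qHTS titration; doxorubicin titration as control.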

Assay [11] deals with Luciferin 4-monooxygenase (Photinus pyralis) (UniProt P08659). As to the kind of experiment: Firefly luciferase counterscreen qHTS: Assay Interference Panel against the NCATS CANVASS Library (AID 1347363). Note: series mostly up to about 57 µM. A digest of the protocol:
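Purified P. pyralis luciferase was added to compounds (11-point series) preincubated 15 min at room temperature with substrate containing 0.013 mM D-luciferin and 0.013 mM ATP; luminescence was read after 5 min.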
(In general: The purpose of a counterscreen is to sort out artefacts and off-target activity.)

A short description of assay [12]: MCF7 Cancer Cell Toxicity qHTS against the NCATS CANVASS Library (AID 1347369). Note: potency is the fitted concentration of half-maximal effect. The method in brief:
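MCF7, 500 cells/well; cpds 11-pt qHTS; 72 hr, 37C/5% CO2; CellTiterGlo ATP luminescence.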

A short description of assay [13]: qHTS for ATAD5 Antagonist screened against the NCATS CANVASS Library (AID 1347370). Note: nearly all actives have a fitted effect of over 65% in size. Note: potency is the fitted concentration of half-maximal effect. The method in brief: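 HEK293T cells with stably integrated ATAD5-luciferase reporter, 2000/well, 5 h attachment; compounds plus 10 µM 5-fluorouridine, 16 h at 37 °C. Luciferase luminescence read, with CellTiter-Fluor viability read first.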
The nature of assay [14]: J3T Cancer Cell Toxicity qHTS against the NCATS CANVASS Library (AID 1347371). Note: potency is the fitted concentration of half-maximal effect. The method in brief:
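J3T dog glioma cells, 500 per well, treated 72 h at 37C with compounds (11-point qHTS); viability from ATP content by CellTiterGlo luminescence; bortezomib titration as control.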

Assay [15] is described as follows: 10-beta competent E. coli microbial cell viability qHTS against the NCATS CANVASS Library (AID 1347376). Note: series mostly up to about 46 µM. A digest of the protocol: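 10-beta competent E. coli (0.2 OD) were exposed overnight at 37C to compounds in an 11-point series. Viability was read as ATP-dependent BacTiter-Glo luminescence after 20 min at room temperature.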
Assay [16] can be described thus: qHTS for Inflammasome Signaling Inhibitors: IL-1-beta AlphaLISA screen against the NCATS CANVASS Library (AID 1347379).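 For Potency: secreted IL-1B measured as AlphaLISA emission at 615 nm; potency is the fitted concentration of half-maximal effect.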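 Note: human THP-1 cells primed with LPS then triggered with ATP.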 A digest of the protocol: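 THP-1 cells pretreated 1 hr with compound (up to 57.5 uM final), then stimulated with LPS (250 ng/mL final) and ATP (1.25 mM final). Secreted IL-1B measured by AlphaLISA after 16 hr; glyburide as positive control.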

Assay [17] can be described thus: Inflammasome Signaling qHTS Counterscreen: IL-1-beta AlphaLISA counterscreen against the NCATS CANVASS Library (AID 1347381).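 Note: cell-free check with purified IL-1β in medium and no THP-1 cells; series mostly up to about 57 µM.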 The method in brief:
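Cell-free interference check: compounds added to medium spiked with 4 pg purified IL-1β. Anti-IL-1β acceptor beads (6 ug/mL) with 0.6 nM biotinylated antibody added for 1 h at RT, then streptavidin donor beads (24 ug/mL) for 30 min in the dark. AlphaLISA read at 680/615 nm.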

Assay [18] in a line: Cytotoxicity qHTS for assessment of Hepg2 cells membrane integrity screened against the NCATS CANVASS Library (AID 1347387). The method in brief:
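HepG2 cells (2000/well) attached overnight, then exposed 5 hr at 37C to compounds in an 11-point series (0.59 nM - 46 uM final). LDH release from damaged membranes read fluorometrically (CytoTox-ONE; 560/590 nm) after 10 min at room temperature.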

Assay [19] is described as follows: Vero-766 cells viability qHTS against the NCATS CANVASS Library: Counterscreen for Zika virus inhibition assay (AID 1347394). Note: nearly all actives have a fitted effect of over 60% in size. Note: potency is the fitted concentration of half-maximal effect. The method in brief:
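Uninfected Vero 766 (African green monkey) cells, 1000/well, attached overnight, then exposed 72 h at 37C to compounds (11-point qHTS). Viability read by CellTiter-Glo luminescence; media-only wells served as 100% inhibition.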

For assay [20], the target named is Nuclear receptor subfamily 1 group I member 3 (Homo sapiens) (UniProt Q14994). As to the kind of experiment: qHTS for Constitutive Androstane Receptor (CAR) Antagonist screened against the NCATS CANVASS Library (AID 1347372).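 Note: cells stimulated with 50 nM CITCO agonist so inhibition reflects antagonism; series mostly up to about 46 µM.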 A digest of the protocol: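 HepG2 cells stably carrying hCAR and a CYP2B6-2.2kb luciferase reporter were exposed to compounds plus 50 nM CITCO for 24hr at 37C. CAR activity was read by ONE-Glo luminescence, with viability measured first by CellTiter-Fluor.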
Chain of Nuclear receptor subfamily 1 group I member 3 (Homo sapiens) (Q14994 whole entry, looked up): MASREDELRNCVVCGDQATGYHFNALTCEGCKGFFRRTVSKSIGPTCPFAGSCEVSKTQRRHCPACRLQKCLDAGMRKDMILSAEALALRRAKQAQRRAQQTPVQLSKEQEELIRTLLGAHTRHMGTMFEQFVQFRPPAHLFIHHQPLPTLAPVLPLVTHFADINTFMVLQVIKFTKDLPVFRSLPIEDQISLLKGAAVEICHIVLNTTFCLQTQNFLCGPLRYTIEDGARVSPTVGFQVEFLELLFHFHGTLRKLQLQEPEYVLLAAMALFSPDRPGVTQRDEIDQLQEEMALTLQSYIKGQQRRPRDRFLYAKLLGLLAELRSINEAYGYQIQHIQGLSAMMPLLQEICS

Inconclusive results are not listed. Calls of active or inactive are those of the source. Calls come from the whole dose curve; as a rule, active = well fitted curve in the direction sought with a large enough effect; inconclusive = small, poorly fitted or top-dose-only effect, or another doubt; inactive = no such curve, though single readings can be large; an effect the other way counts as inactive or inconclusive. Peptide text beside a SMILES is read from it. * marks the point of attachment. Octanoyl = CCCCCCCC(=O)*

Chain of Luciferin 4-monooxygenase (Photinus pyralis) (P08659 whole entry, looked up): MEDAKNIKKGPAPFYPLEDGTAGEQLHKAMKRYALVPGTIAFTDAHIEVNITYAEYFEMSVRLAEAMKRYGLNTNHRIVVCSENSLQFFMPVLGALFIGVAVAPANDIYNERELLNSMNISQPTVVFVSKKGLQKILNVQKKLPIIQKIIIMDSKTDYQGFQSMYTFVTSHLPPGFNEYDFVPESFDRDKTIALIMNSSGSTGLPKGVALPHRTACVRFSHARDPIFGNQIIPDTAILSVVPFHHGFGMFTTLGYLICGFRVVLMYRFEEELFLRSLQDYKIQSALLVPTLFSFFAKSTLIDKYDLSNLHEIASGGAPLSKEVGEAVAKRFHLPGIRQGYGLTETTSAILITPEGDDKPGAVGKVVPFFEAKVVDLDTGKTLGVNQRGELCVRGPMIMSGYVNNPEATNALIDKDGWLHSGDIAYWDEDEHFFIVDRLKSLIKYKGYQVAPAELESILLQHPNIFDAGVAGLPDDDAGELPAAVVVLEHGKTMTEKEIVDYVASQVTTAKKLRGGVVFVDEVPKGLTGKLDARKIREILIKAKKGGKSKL

As for `CO[C@@H]1C[C@@H](C[C@H]2CC[C@H](C)[C@H]([C@@H](C)C(=O)O)O2)O[C@]2(O[C@](C)([C@H]3CC[C@@](C)([C@@H]4O[C@@H]([C@H]5O[C@](C)(O)[C@H](C)C[C@@H]5C)C[C@@H]4C)O3)C[C@H]2C)[C@@H]1C`, the Potency was 11 µM (active) in [1]; 9.43 µM (active) in assay [2]; 0.0941 µM (active) in [3]; 5.3 µM (active) in assay [4]; 4.72 µM (active) in assay [5]; 14.7 µM (active) in assay [12]. Besides, the Potency is 14.8 µM (active) in assay [13], 0.118 µM (active) in assay [14], 5.44 µM (active) in assay [16] and 4.67 µM (active) in assay [19]. For the same compound, the Potency result in assay [6], in assay [7], in assay [8], in assay [9], in [10] and in assay [11] was “inactive” throughout. The compound was classed as inactive in [15], in [17] and in assay [18].

For `CCCCCCCC(=O)N[C@@H](CC(C)C)C(=O)N[C@H](C=O)CCC(=O)O` (Octanoyl-Leu-Glu-aldehyde), the Potency in assay [1] was 39.2 µM (active). Also, the Potency result in assay [2], in [3], in assay [4], in assay [5], in assay [6] and in assay [7] was “inactive” throughout. The Potency result in assay [8], in [9], in assay [10], in assay [11], in [12] and in assay [13] was “inactive” each time. Further, the Potency entry in assay [14], in assay [20], in assay [16] and in assay [19] was “inactive” in each case. Besides, the outcome in assay [15], in [17] and in [18] was inactive.

`CC[C@@H]1C[C@@]2(CC)OC(=O)[C@@]3(CC)OC(=O)[C@@H]1[C@@H]23`: the Potency result in assay [1], in assay [2], in [3], in assay [4], in [5] and in assay [6] was “inactive” each time. Besides, the Potency entry in [7], in [8], in assay [9], in assay [10], in assay [11] and in assay [12] was “inactive” throughout. In addition, the Potency result in assay [13], in assay [14], in assay [20], in assay [16] and in assay [19] was “inactive” each time. The result in assay [15], in assay [17] and in assay [18] was inactive.

Take `CC(C)=CCC/C(C)=C/Cc1c(O)c(CC=C(C)C)c(O)c2c(=O)c3cc(O)ccc3oc12`: the Potency in assay [1] was 9.84 µM (active); in assay [2], 13.3 µM (active); in assay [3] it was 10.6 µM (active); in [4], 21.1 µM (active); in [5], 18.8 µM (active); in [12] it was 16.5 µM (active). For the same compound, the Potency in assay [13] was 13.2 µM (active); in [19] it was 26.3 µM (active). In addition, the Potency result in assay [6], in [7], in assay [8], in assay [9], in [10] and in assay [11] was “inactive” each time. Besides, the Potency result in assay [14] and in assay [20] was “inactive” throughout. The call in assay [15], in assay [17] and in assay [18] was inactive.

`COc1cc(O)c2c3c(c(O)cc(C)c13)C(=O)OC2`: the Potency in [1] is 22 µM (active). Besides, the Potency entry in assay [2], in [3], in assay [4], in assay [5], in assay [6] and in [7] was “inactive” each time. In addition, the Potency result in assay [8], in assay [9], in assay [10], in assay [11], in assay [12] and in assay [13] was “inactive” in each case. Besides, the Potency entry in [14], in [20], in [16] and in assay [19] was “inactive” in each case. For the same compound, the result in assay [15], in [17] and in assay [18] was inactive.
